# Measured values taken from PubChem BioAssay AID488969 (Vanderbilt High Throughput Screening Facility, 2010).
# The full ranking holds about 110,000 compounds; the median of “z-score” is about -0.1, and the highest 2% start at about 2. The list comes from a sample in which the highest values are over-represented; it also holds similar structures and randomly drawn compounds. Activity calls are given as the source filed them.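 How the source made its calls: active means z-score in the third read window above 3 or below -3; inactive means the rest.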
# Molecular target: Metabotropic glutamate receptor 8 (Rattus norvegicus) (UniProt P70579)
# Test: mGluR8 Gi/Go-coupled signaling modulation – cell-based, rat, thallium flux, HTS, primary screen (AID 488969)
# Conditions: HEK293 rat mGluR8, GIRK (G protein-gated inwardly rectifying potassium channel) thallium flux, FluoZin2; at 10 µM; stronger effect = higher value; submaximal glutamate (EC20) added with thallium
# Chain of Metabotropic glutamate receptor 8 (Rattus norvegicus) (P70579 whole entry, looked up): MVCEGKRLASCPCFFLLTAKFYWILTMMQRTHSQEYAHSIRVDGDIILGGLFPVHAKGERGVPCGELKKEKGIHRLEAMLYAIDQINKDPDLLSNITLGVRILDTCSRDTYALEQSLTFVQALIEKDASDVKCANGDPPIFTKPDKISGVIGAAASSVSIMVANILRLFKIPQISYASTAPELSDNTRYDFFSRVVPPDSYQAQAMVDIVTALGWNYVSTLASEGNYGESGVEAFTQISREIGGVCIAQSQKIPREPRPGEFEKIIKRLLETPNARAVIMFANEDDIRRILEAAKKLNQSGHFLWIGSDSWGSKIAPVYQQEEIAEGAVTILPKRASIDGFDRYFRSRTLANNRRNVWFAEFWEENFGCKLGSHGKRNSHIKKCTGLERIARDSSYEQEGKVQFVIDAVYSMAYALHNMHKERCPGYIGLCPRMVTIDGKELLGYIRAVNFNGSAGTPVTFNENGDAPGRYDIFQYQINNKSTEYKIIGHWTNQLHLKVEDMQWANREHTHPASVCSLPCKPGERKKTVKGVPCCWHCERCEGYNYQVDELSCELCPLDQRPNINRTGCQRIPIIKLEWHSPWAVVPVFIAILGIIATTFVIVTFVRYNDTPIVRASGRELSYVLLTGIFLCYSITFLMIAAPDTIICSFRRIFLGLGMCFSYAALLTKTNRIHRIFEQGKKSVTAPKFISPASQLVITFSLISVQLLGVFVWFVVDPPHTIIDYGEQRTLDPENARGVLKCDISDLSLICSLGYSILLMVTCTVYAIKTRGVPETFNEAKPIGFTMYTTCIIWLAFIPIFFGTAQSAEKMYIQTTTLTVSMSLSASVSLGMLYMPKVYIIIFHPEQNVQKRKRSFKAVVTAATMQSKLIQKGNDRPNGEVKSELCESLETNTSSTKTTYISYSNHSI
row,SMILES,z-score
1,Cc1ccc(-n2c(SCC(=O)N3CC(=O)Nc4ccccc43)nc3ccccc3c2=O)cc1C,-0.183
2,C/C(=N\NC(=O)c1ccccc1)c1ccc2c(c1)OCO2,-0.195
3,CC(=O)NC12CC3CC(CC(CC(=O)O)(C3)C1)C2,0.634
4,CCN1CCN(C(c2ccc(OC)cc2)C(O)C(=O)c2c[nH]c3ccccc23)CC1 (stereo unspecified),0.0792
5,CCOC(=O)C1CCCN(C(=O)Cn2sc3nc(C)cc(C)c3c2=O)C1 (stereo unspecified),2.2
6,Cc1onc(-c2ccccc2)c1C(=O)NCCc1ccc(Cl)cc1,0.00877
7,CN(C)Cc1ccccc1C1(O)c2ccccc2CSc2ccccc21 (stereo unspecified),-0.164
8,OCc1nc2ccccc2n1C/C=C/c1ccccc1,0.00864
9,Cc1cccc(C)c1OCC(=O)Nc1oc(-c2ccccc2)c(-c2ccccc2)c1C#N,-0.376
10,Cc1ccc(Nc2cc(-n3cccn3)ncn2)c(C)c1,-0.35
11,CCC(COC(=O)Nc1cccc(C)c1C)NC(=O)OCC(C)C (stereo unspecified),-0.549
12,CC(=O)N(Cc1ccc(F)cc1)C1=C(NCc2ccccc2)C(=O)c2ccccc2C1=O,2.03
13,CCNC(=O)c1ccccc1NC(=O)c1cccc(S(=O)(=O)N2CCC(C)CC2)c1,-1.17
14,CCC(C(=O)OC)n1cnc2c(nnn2-c2ccc(OC)cc2)c1=O (stereo unspecified),-0.912
15,Cc1cc2nc3c(c(=O)n2[nH]1)CCCC3,-0.219
16,CCn1c(COc2ccccc2)nnc1SCc1ccc(C#N)cc1,-0.725
17,CCS(=O)(=O)c1nc2ccccc2n1CC(=O)N1CCOCC1,0.0592
18,Cn1c(N2CCC(C(N)=O)CC2)nc2c1c(=O)n(Cc1cccc(Br)c1)c(=O)n2C,-1.26
19,CCOc1ccc(OC(=O)NC(c2ccccc2)C(Cl)(Cl)Cl)cc1 (stereo unspecified),-0.048
20,O=C(CSC1=NS(=O)(=O)c2ccccc21)Nc1ccccc1,-0.326
21,Cc1ccc(S(=O)(=O)CC(=O)Nc2nc(-c3ccccc3)cs2)cc1,1.27
22,CCn1c(=N)c(C(N)=O)cc2c(=O)n3cccc(C)c3nc21,-1.13
23,CSc1ccccc1C(=O)Nc1cccc(C(C)=O)c1,3.03 (active)
24,O=C(NC(=S)N1CCN(c2ccc([N+](=O)[O-])cc2Cl)CC1)c1ccco1,1.05

row,SMILES,z-score
1,Cc1ccc(-c2nnn(CC(=O)N(c3ccccc3)C(C(=O)NC(C)(C)C)c3cccs3)n2)o1 (stereo unspecified),-0.243
2,c1ccc2c(-c3nnc4n3CCCCC4)cc(-c3ccncc3)nc2c1,0.284
3,CC1CCCC(C)N1C(=O)CSc1nnc(NC(=O)Cc2cccs2)s1 (stereo unspecified),-1.05
4,O=C(Cc1cccs1)NNC(=S)NC(=O)c1ccccc1,0.646
5,COCCn1c(C)cc(C(=O)CN2C(=O)NC3(CCCCCCC3)C2=O)c1C,0.319
6,O=C(COc1ccccc1)Nc1cccc2c1CCCC2,-0.151
7,CCc1cc(C(=O)NCCN(C)C)cs1,0.168
8,Cc1ccc2nc3sc(C(=O)Nc4c(C)[nH]c(=O)[nH]c4=O)c(N)c3cc2c1,-0.158
9,COc1ccccc1C(=O)NCC(=O)N/N=C/c1cc(Br)ccc1OC(=O)/C=C\c1ccco1,-0.122
10,S=c1[nH]nc(-c2ccccn2)n1/N=C/c1ccc(Br)s1,5.6 (active)
11,O=C(NC(=S)NCCN1CCOCC1)c1ccccc1Br,0.00751
12,N=c1sccn1CC(=O)Nc1cccc2ccccc12,-0.00239
13,O=C(Nc1nnc(-c2ccc(Cl)cc2)o1)NC1CCCCC1,-0.0226
14,CCOc1ccc(CNC(=O)CCn2c(=O)oc3ccccc32)cc1OC,0.903
15,COc1nc(C#N)c(N2CCOCC2)o1,-0.118
16,CSc1cc(C)n(-c2ccccc2)c(=S)c1C(C)=O,-0.0675
17,CCc1ccc(NCc2nc3ccccc3c(=O)[nH]2)cc1,-0.644
18,CNC(=S)N1CCN(c2ccc(OC)cc2)CC1,8.68 (active)
19,O=[N+]([O-])c1ccc(Cl)c(/C=N/N2CCN(c3ccccc3)CC2)c1,-0.188
20,CCc1ccc(-c2cc(C(=O)NN3CCOCC3)c3ccccc3n2)cc1,-0.195
21,COc1ccc(N2CCN(C(=O)CSc3nnc4n3C(C)(C)Cc3ccccc3-4)CC2)cc1,-0.642
22,CC(OC(=O)c1cc2sccc2n1C)C(=O)NCc1ccc2c(c1)OCO2 (stereo unspecified),-0.018
23,Cc1ccc(S(=O)(=O)NCCCN(C)C)cc1,2.95
24,Cc1cccc(OCC(O)CN2C(C)(C)CC(O)CC2(C)C)c1C (stereo unspecified),1.1

row,SMILES,z-score
1,Cc1cc(C)c(S(=O)(=O)N(C)CC(=O)N2CCCCC2)c(C)c1,0.255
2,COc1ccc(CNC(=O)CCCOc2cc(=O)n(C)c3ccccc23)cc1,0.0421
3,Cc1ccc(-c2csc3nc[nH]c(=S)c23)cc1C,15.9 (active)
4,O=C(O)C1CC(=O)N(Cc2cccs2)C1 (stereo unspecified),0.254
5,O=C(Nc1cccc2ncccc12)c1ccc(-c2ccc(Br)cc2)o1,-0.163
6,Cc1ccc(NC(=S)c2nc3ccccc3s2)cc1,0.791
7,CSc1ccc(C(=S)N2CCN(CCO)CC2)cc1,0.0369
8,O=C(CN1CCN(Cc2ccc3c(c2)OCO3)CC1)Nc1ccc2c(c1)OCCO2,0.156
9,COC(=O)c1[nH]c2ccc(C)cc2c1NC(=O)CCN1CCN(Cc2ccc3c(c2)OCO3)CC1,9.23 (active)
10,CCc1ccc(/C=C/C(=O)c2c(C)cc(C)[nH]c2=O)cc1,-0.106
11,CCN(CC)CC(O)COc1ccc2c(c1)OCO2 (stereo unspecified),-0.199
12,Cc1ccc(NC(=O)CSc2nc3ccccc3c3nc(CCc4c(C)n[nH]c4C)nn23)cc1F,-0.264
13,O=C(NCCO)c1nc2ccccc2s1,1.28
14,COC(=O)c1cc2nc(-c3ccccc3)cc(C)n2n1,0.0407
15,O=C(Cn1nnc(-c2ccccc2F)n1)Nc1ccc2c(c1)OCO2,2.41
16,Cc1cccc(CN(CC(=O)N/N=C/c2ccco2)S(=O)(=O)c2ccc(Cl)cc2)c1,0.848
17,CCc1ccc(S(=O)(=O)c2n[nH]n3c2nc(=O)c2ccccc23)cc1,0.475
18,c1ccc(C2CCC(N3CCC(N4CCCCC4)CC3)CC2)cc1 (stereo unspecified),-0.423
19,O=C(c1cccc(F)c1)N1CCN(C(=O)c2cc(-c3ccc(Cl)cc3Cl)on2)CC1,3.48 (active)
20,Cc1cc(Cl)ccc1OC(C)C(=O)Nc1ccc([N+](=O)[O-])cn1 (stereo unspecified),2.07
21,CCOC(=O)C1=C(C)NC2=C(C(=O)CC(c3ccc(OC)c(OC)c3)C2)C1c1ccc(C)o1 (stereo unspecified),4.89 (active)
22,CC1Cc2ccccc2N1C(=O)CCNS(=O)(=O)c1ccc2c(c1)CCC(=O)N2 (stereo unspecified),-0.0721
23,O=C(NCc1ccco1)c1sc2ccccc2c1Cl,-0.649
24,Cc1cccc(OCCNc2cc(N3CCN(CCO)CC3)ccc2[N+](=O)[O-])c1,-0.0985

row,SMILES,z-score
1,N#CCSc1nc2ccc(N3CCCCC3)cc2c(=O)n1Cc1ccccc1,0.65
2,N#C/C(=C\c1cn(CCOc2ccccc2F)c2ccccc12)C(=O)NCc1cccs1,-0.0588
3,O=C(Nc1ccccc1)c1ccccc1NS(=O)(=O)c1ccc(Cl)s1,-3.39 (active)
4,Clc1cccc(Cl)c1CO/N=C/c1c(-c2ccccc2)nc2n1CCS2,-0.177
5,CCCCCn1c(CN(C)Cc2ccccc2)nc2c1c(=O)n(C)c(=O)n2C,0.218
6,CCOc1cc2[nH]c(=S)n(CCN3CCCCC3C)c(=O)c2cc1OCC (stereo unspecified),0.258
7,Cc1cc(NC(=O)COC(=O)c2cccc(OCc3ccccc3)c2)no1,0.388
8,Cc1ccc(-c2nc3ccccc3o2)cc1NC(=S)NC(=O)/C=C/c1ccco1,0.0248
9,COc1ccc(/C=C2\SC(c3ccc(C)cc3)=NC2=O)cc1OC,-1.87
10,CCOC(=O)N1CCN(C(=O)CN(c2cc(Cl)ccc2OC)S(=O)(=O)c2ccccc2)CC1,-0.359
11,O=C(N/N=C(/CC(=O)c1cccs1)C(F)(F)F)c1ccc(O)cc1,-0.828
12,Clc1ccc(CNCCC2=CCCCC2)cc1,2.27
13,Cn1cc(CNC(=O)C2CCCCC2)cn1,-0.556
14,Cc1cc(C)nc(SCC(=O)c2c(N)n(C)c(=O)n(C)c2=O)n1,-0.282
15,Cn1c(=O)cc(OCCCC(=O)NCc2ccc3c(c2)OCO3)c2ccccc21,8.84 (active)
16,COc1ccc(OCC(=O)O/N=C(\N)Cc2ccc(Cl)cc2Cl)cc1,0.353
17,O=C(Nc1cccc(Cl)c1)Nc1cccc(Cl)c1,0.0262
18,O=C(NC1CCCc2ccccc21)c1cccc(S(=O)(=O)N2CCN(c3ccccc3)CC2)c1 (stereo unspecified),2.28
19,CCc1nc(N)c(C#N)c(-c2cccc3ccccc23)c1C,0.197
20,COC(=O)c1cc(OC)c(OC)cc1NC(=O)Nc1ccc(OC)cc1OC,3.48 (active)
21,COc1ccc(-c2nnc(NC(=O)c3ccc(S(=O)(=O)N4CCc5ccccc5C4)cc3)o2)cc1,9.68 (active)
22,CCN(C(=O)CSc1nc2ccccc2n1CCc1ccccc1)C1CCS(=O)(=O)C1 (stereo unspecified),3.88 (active)
23,Cc1ccc(-c2nnn(CC(=O)N3CCCCC3)n2)c(-n2cnnn2)c1,3.32 (active)
24,C/C(CC(=O)Nc1cccc2c1CCCC2)=N\NC(=O)c1cccc2ccccc12,-0.483

row,SMILES,z-score
1,Cc1ccccc1OCC(O)Cn1c(=N)n(CCN2CCOCC2)c2ccccc21 (stereo unspecified),1.12
2,FC(F)(F)c1cccc(NC(=S)NNC(=S)NCc2ccccc2)c1,-0.388
3,O=C(NNc1c2ccccc2nc2ccccc12)c1ccc(O)cc1,2.21
4,OCCNCCCCOc1ccc(F)cc1,0.17
5,O=C(NNC(=O)c1cnccn1)c1cccc([N+](=O)[O-])c1,-0.417
6,CCC1(C)Cc2c(sc3[nH]c(=S)n(Cc4ccccc4)c(=O)c23)CO1 (stereo unspecified),8.14 (active)
7,CC(/C=N/NC(=O)c1ccc(CN2c3cccc4cccc(c34)S2(=O)=O)cc1)c1ccccc1 (stereo unspecified),-0.557
8,CNC(=S)N/N=C(\C)c1ccc(-n2ccnc2)cc1,-0.579
9,Cc1ccc(OCC(=O)NC(=S)Nc2ccc(Br)c(C)n2)cc1,1.02
10,COC(=O)Nc1ccc(OC)c(OC)c1,0.503
11,CC(=O)NC(CC(=O)NC1CCCCCC1)c1ccccc1 (stereo unspecified),0.55
12,CSC(=O)NC12CC3CC(CC(C)(C3)C1)C2,8.08 (active)
13,CC(C)c1c(O)nc(SCC(=O)N2CCOCC2)[nH]c1=O,-0.357
14,CCn1c(-c2ccccc2)c[nH]c1=S,0.254
15,O=C(NC(=S)NC1CC1)c1cccnc1,0.798
16,COCc1cc(=O)[nH]c(Nc2nc(C)c3cc(OC)ccc3n2)n1,-0.401
17,Cc1ccc(C(=O)Oc2coc(CSc3nnc(NC(=O)C4CC4)s3)cc2=O)cc1C,0.84
18,CCOC(=O)c1cnc(-c2ccccc2)nc1Oc1ccc(C)cc1,2.4
19,Cc1ccccc1NC(=S)NC(C)CCc1ccccc1 (stereo unspecified),0.22
20,Cc1cc(Nc2ccccc2)n(C(=O)c2ccc(Cl)cc2)n1,0.82
